# From PubChem BioAssay (Tox21)
# A number with no mark means an inactive call. Records with an inconclusive call do not appear. Where a call stands in place of a potency, no number is given. Activity calls are given as the source filed them. Unless noted, the call rests on the fitted dose curve; in most records, active means well fitted curve in the direction sought with a large enough effect in the repeat runs; inconclusive means weak or mixed curves; inactive means no such curve, though single readings can be large; an effect the other way counts as inactive or inconclusive.
# Key:
# [1] = target: Androgen receptor (Homo sapiens) (UniProt P10275); assay: qHTS assay to identify small molecule agonists of the androgen receptor (AR) signaling pathway in the presence of an antagonist (AID 1259381; calls by dose curve; further: nearly all actives have a fitted effect of over 15% in size)
# Androgen receptor (Homo sapiens), sequence (P10275 whole entry, looked up): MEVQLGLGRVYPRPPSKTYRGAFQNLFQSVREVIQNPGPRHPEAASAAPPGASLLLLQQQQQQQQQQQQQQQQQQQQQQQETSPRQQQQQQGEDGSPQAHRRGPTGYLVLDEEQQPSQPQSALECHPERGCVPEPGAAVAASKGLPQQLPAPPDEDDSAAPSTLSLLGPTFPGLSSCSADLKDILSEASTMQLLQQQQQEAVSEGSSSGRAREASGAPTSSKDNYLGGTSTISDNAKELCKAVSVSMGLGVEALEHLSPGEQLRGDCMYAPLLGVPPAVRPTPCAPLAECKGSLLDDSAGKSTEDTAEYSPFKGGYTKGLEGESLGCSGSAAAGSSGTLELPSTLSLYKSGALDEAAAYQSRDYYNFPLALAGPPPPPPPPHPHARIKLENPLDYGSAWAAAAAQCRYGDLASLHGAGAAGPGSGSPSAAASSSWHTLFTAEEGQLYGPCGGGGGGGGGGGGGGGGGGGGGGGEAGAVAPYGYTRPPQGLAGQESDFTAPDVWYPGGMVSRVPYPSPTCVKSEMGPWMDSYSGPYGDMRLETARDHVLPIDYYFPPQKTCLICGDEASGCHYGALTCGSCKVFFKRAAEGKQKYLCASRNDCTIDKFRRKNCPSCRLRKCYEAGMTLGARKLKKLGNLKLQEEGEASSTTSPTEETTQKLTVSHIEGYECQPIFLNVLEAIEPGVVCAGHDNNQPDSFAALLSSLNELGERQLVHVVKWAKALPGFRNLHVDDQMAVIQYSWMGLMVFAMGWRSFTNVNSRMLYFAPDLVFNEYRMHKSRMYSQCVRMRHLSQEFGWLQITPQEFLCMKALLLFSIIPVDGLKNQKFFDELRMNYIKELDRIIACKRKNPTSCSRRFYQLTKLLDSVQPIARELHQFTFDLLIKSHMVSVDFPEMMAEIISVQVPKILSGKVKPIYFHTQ
# Outline: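 Using human MDA-kb2 cells with an MMTV promoter–luciferase construct (AR and GR response elements), agonist activity is scored under 3.0uM nilutamide (final) co-treatment; 16hr incubation, 37C, luminescence readout via ONE-Glo.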
# [2] = qHTS assay to identify small molecule antagonists of the estrogen receptor beta (ER-beta) signaling pathway - cell viability counter screen (AID 1259382); further: series mostly up to about 92 µM; nearly all actives have a fitted effect of over 55% in size
# Outline: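 Agonist-stimulated (1nM E2) ER-beta-UAS-bla HEK293T cells are incubated with library compounds for 16 hr at 37C. Cell viability is then assessed in the reporter-assay wells by adding CellTiter-Glo and reading luminescence after 30 min.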
# [3] = qHTS assay to identify small molecule agonists of the estrogen receptor alpha (ER-alpha) signaling pathway in the presence of an antagonist - cell viability counter screen (AID 1259386);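 further: cells exposed to compounds for 22 h at 37 °C before the viability read; nearly all actives have a fitted effect of over 30% in size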; further: potency means the concentration at half of the fitted maximal effect
# Outline: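 ICI-182,780 at 10.0nM final accompanies the compound titration (15 concentrations, 22hr, 37C) on VM7Luc4E2 cells. The CellTiter-Fluor fluorescence readout runs in the same wells as the luciferase assay.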
# [4] = qHTS assay to identify small molecule antagonists of the TGF-beta/Smad signaling pathway - cell viability counter screen (AID 1346824); further: nearly all actives have a fitted effect of over 50% in size
# Outline: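 SBE-bla HEK 293T cells were plated overnight at 37 C, then given compounds in DMSO plus TGF-beta1 (added as 0.25 ng/mL solution) for 5 hr. After the bla read, CellTiter-Glo was added to the same wells and luminescence read after 30 min at room temperature.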
# [5] = qHTS assay to identify small molecule agonists of the TGF-beta/Smad signaling pathway - cell viability counter screen (AID 1346829); further: top concentration of the series differs between compounds; nearly all actives have a fitted effect of over 45% in size
# Outline: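 Same-well cytotoxicity: CellTiter-Glo added after the 2 hr room-temperature beta-lactamase substrate step, luminescence measured 30 min later; cells had 5 hr of compound at 37 C.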
# [6] = target: Thyrotropin-releasing hormone receptor (Homo sapiens) (UniProt P34981); assay: qHTS assay to identify small molecule antagonists of the thyrotropin-releasing hormone receptor (TRHR) signaling pathway (AID 1346877; active means well fitted inhibition curve with a large enough effect in the repeat runs, not every such curve was filed as active; further: series mostly up to about 51 µM)
# Thyrotropin-releasing hormone receptor (Homo sapiens), sequence (P34981 whole entry, looked up): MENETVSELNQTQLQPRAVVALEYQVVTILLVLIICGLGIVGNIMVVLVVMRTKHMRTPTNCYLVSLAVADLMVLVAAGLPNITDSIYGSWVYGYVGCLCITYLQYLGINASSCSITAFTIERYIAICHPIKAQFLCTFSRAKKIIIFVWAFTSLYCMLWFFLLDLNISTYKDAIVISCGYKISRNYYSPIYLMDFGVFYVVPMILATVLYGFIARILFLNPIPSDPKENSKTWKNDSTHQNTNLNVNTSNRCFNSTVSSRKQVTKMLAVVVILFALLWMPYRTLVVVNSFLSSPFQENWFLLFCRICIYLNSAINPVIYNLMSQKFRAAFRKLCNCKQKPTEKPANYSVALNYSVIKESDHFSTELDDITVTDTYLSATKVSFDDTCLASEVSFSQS
# Outline: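 Screening used HEK293 cells engineered with TRHR, with a brief 5 min room-temperature compound exposure preceding addition of TRH to 1 nM. The read-out was kinetic calcium-dye fluorescence, concentration-response from 15 doses in triplicate.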
# [7] = target: Thyrotropin-releasing hormone receptor (Homo sapiens) (UniProt P34981); assay: qHTS assay to identify small molecule agonists of the thyrotropin-releasing hormone receptor (TRHR) signaling pathway (AID 1346891; calls by dose curve; further: series mostly up to about 58 µM)
# Outline: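 Intracellular calcium rise, read as fluorescence every second for 3 min, served as the agonist signal in dye-loaded HEK293 cells expressing TRHR; each compound ran at 15 concentrations in triplicate.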
# [8] = Human pregnane X receptor (PXR) small molecule agonists, qHTS cell viability counter screen (AID 1346977); further: nearly all actives have a fitted effect of over 50% in size; further: potency means the concentration at half of the fitted maximal effect
# Outline: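 PXR-Luc HepG2, 2,000 cells/well, 5% charcoal-stripped FBS; 5hr settle; cpd 24hr, 37C/5% CO2; CellTiter-Fluor at 23hr, read 1hr later (fluorescence).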
# [9] = Caspase-3/7 induction in HepG2 cells by small molecules, qHTS assay (AID 1346978); further: nearly all actives have a fitted effect of over 15% in size
# Outline: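 Wild-type HepG2 cells (2,000/well) were settled 5 h at 37 C, 5% CO2, then exposed to compounds in DMSO for 17 h. Caspase-3/7 activity was read by luminescence 30 min after adding Caspase-Glo 3/7 reagent at room temperature.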
# [10] = Caspase-3/7 induction in CHO-K1 cells by small molecules, qHTS cell viability counter screen (AID 1346979); further: nearly all actives have a fitted effect of over 35% in size; further: potency means the concentration at half of the fitted maximal effect
# Outline: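 Cells (CHO-K1, wild type) are plated at 1,500 per well and incubated 5hr. Test compounds in DMSO are then pinned in, followed by 16hr at 37C and 5% CO2. Viability is read by CellTiter-Fluor fluorescence after 1hr.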
# [11] = Caspase-3/7 induction in CHO-K1 cells by small molecules, qHTS assay (AID 1346980); further: nearly all actives have a fitted effect of over 15% in size
# Outline: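 Wild-type cells were seeded at 1,500 per well and settled 5 hr at 37 C, 5% CO2, then exposed to DMSO-dissolved compounds for 17 hr. Caspase-Glo 3/7 reagent was added, and luminescence was read after 30min at room temperature.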
# [12] = qHTS assay to identify small molecule antagonists of the progesterone receptor (PR) signaling pathway - cell viability counter screen (AID 1346798);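 further: HEK293T PR-UAS-bla cells stimulated with the agonist R5020; series mostly up to about 92 µM; nearly all actives have a fitted effect of over 50% in size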
# Outline: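 HEK293T PR-UAS-bla, 2% charcoal-stripped FBS; 4 hr pre-plate; cpd + R5020, 16 h 37C; LiveBLAzer read first; then CellTiter-Glo 30 min RT, luminescence.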
# [13] = target: Estrogen receptor (Homo sapiens) (UniProt P03372); assay: qHTS assay to identify small molecule agonists of the estrogen receptor alpha (ER-alpha) signaling pathway in the presence of an antagonist (AID 1259383; calls by dose curve; further: top concentration of the series differs between compounds; nearly all actives have a fitted effect of over 15% in size)
# Estrogen receptor (Homo sapiens), sequence (P03372 whole entry, looked up): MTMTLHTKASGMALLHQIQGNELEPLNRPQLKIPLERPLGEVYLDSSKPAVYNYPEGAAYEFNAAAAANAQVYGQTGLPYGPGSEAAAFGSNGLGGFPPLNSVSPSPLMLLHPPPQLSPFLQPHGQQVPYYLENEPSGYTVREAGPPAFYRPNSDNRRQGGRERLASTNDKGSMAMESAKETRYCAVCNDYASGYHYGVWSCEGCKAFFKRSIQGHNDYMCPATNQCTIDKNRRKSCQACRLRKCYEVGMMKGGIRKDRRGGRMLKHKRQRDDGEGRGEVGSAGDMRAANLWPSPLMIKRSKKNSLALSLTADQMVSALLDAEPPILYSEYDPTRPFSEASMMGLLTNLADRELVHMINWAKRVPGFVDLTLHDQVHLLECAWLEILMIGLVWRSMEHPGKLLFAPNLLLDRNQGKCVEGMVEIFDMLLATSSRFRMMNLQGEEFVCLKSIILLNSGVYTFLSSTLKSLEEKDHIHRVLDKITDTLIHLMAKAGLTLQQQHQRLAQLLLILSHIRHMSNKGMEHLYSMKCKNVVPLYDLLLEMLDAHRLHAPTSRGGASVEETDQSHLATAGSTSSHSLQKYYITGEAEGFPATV
# Outline: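 Using VM7Luc4E2 cells seeded 24hr before treatment, antagonist ICI-182,780 (10.0nM final) was added, followed by compounds at 15 concentrations. Plates incubated 22hr; ONE-Glo luminescence quantified reporter activity.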
# [14] = qHTS assay to identify small molecule agonists or antagonists of the thyroid stimulating hormone receptor (TSHR) signaling pathway - wild type cell line counter screen (AID 1259384; calls by dose curve)
# Outline: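 Wild-type HEK293 cells were plated 18 h at 37 C/5% CO2, pin-dosed with compound plus Ro20-1724 medium, held 30 min at room temperature, then given cAMP-d2 and anti-cAMP-cryptate; fluorescence was read after 1 h. Fifteen concentrations, triplicate.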
# [15] = target: Progesterone receptor (Homo sapiens) (UniProt P06401); assay: qHTS assay to identify small molecule agonists of the progesterone receptor (PR) signaling pathway (AID 1346784; calls by dose curve; further: nearly all actives have a fitted effect of over 30% in size)
# Progesterone receptor (Homo sapiens), sequence (P06401 whole entry, looked up): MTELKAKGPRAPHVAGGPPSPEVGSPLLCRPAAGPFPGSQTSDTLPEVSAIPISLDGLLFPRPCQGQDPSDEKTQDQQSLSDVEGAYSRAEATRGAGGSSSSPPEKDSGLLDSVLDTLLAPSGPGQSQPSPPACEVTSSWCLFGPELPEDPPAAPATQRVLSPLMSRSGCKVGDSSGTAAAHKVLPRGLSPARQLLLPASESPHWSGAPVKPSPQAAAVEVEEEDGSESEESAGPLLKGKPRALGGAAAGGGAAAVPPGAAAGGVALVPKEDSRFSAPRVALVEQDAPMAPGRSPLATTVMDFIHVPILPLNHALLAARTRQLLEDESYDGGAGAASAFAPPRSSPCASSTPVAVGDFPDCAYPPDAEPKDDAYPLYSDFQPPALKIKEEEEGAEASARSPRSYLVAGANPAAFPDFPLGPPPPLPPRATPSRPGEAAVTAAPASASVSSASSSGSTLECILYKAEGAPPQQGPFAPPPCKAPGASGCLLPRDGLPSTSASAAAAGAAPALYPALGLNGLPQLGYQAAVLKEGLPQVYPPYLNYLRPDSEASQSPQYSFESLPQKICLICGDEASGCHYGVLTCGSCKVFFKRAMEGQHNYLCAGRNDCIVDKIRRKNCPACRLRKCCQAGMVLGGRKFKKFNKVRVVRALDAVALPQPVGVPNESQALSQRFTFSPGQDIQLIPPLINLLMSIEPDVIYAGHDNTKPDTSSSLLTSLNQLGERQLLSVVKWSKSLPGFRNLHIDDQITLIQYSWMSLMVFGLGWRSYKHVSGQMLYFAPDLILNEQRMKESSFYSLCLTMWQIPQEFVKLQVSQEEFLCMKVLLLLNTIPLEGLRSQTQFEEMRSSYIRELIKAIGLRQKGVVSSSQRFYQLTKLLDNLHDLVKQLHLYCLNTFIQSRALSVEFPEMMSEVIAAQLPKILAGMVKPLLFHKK
# Outline: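 Beta-lactamase reporter read-out: after 16 hr compound treatment at 37C and a further 2 hr at room temperature with LiveBLAzer B/G FRET substrate, fluorescence was measured in PR-UAS-bla HEK 293T cells grown in 2% charcoal-stripped serum.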
# [16] = qHTS assay to identify small molecule agonists of the progesterone receptor (PR) signaling pathway - cell viability counter screen (AID 1346799; calls by dose curve; further: nearly all actives have a fitted effect of over 45% in size)
# Outline: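 Luminescence from CellTiter-Glo, added after the beta-lactamase FRET read in the same wells, gave cytotoxicity in PR-UAS-bla HEK293T cells treated with compounds for 16 hr at 37C.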
# [17] = qHTS assay to identify small molecule agonists of the TGF-beta/Smad signaling pathway (AID 1346859; active means well fitted activation curve with a large enough effect in the signal ratio in the repeat runs, not every such curve was filed as active; the % refers to the signal ratio; further: series mostly up to about 77 µM)
# Outline: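 SBE-bla HEK 293T, 4,000 cells/well, plated o/n; cpd in DMSO, 5 hr, 37 C/5% CO2; B/G FRET substrate 2 hr RT; ex 405, em 460/530 nm.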
# [18] = target: Thyrotropin receptor (Homo sapiens) (UniProt P16473); assay: qHTS assay to identify small molecule antagonists of the thyroid stimulating hormone receptor (TSHR) signaling pathway (AID 1259385; calls by dose curve; further: nearly all actives have a fitted effect of over 20% in size)
# Thyrotropin receptor (Homo sapiens), sequence (P16473 whole entry, looked up): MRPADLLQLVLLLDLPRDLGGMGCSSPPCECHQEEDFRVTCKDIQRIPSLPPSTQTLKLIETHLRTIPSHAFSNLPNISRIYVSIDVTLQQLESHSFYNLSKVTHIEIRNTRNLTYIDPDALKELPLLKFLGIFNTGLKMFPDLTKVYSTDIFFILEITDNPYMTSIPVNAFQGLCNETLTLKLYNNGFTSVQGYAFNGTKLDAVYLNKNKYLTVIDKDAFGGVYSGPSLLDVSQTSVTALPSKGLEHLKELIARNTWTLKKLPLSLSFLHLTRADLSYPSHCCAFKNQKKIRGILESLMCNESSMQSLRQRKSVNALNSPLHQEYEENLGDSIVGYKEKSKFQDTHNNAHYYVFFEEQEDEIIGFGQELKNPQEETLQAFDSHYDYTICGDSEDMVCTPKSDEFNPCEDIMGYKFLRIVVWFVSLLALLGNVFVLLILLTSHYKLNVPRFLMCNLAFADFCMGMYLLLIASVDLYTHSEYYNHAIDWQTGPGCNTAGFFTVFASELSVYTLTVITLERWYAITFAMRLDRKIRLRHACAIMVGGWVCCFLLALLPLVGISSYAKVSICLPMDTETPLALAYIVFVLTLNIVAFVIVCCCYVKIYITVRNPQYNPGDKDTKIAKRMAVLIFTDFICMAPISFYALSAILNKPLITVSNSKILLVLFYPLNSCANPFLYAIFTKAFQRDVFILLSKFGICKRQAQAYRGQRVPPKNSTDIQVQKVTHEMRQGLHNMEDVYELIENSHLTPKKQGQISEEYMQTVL
# Outline: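 TSHR-HEK293 cells were plated and held 18 h at 37C/5% CO2, then given compound plus Ro20-1724 and stimulated with TSH at 1.5 ng/mL final. After 30 min at room temperature, cAMP was detected with cAMP-d2/anti-cAMP-cryptate (1 h) by fluorescence.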
# [19] = target: Progesterone receptor (Homo sapiens) (UniProt P06401); assay: qHTS assay to identify small molecule antagonists of the progesterone receptor (PR) signaling pathway (AID 1346795; active means well fitted inhibition curve with a large enough effect in the signal ratio in the repeat runs, not every such curve was filed as active; the % refers to the signal ratio; further: potency means the concentration at half of the fitted maximal effect)
# Outline: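 Read-out is fluorescence from the LiveBLAzer B/G FRET substrate, cleaved by a UAS-controlled beta-lactamase in PR-UAS-bla HEK293T cells after 16 hr exposure to compound plus 1 nM promegestone (final), followed by 2 hr at room temperature.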
Compound,Potency [1],Potency [2],Potency [3],Potency [4],Potency [5],Potency [6],Potency [7],Potency [8],Potency [9],Potency [10],Potency [11],Potency [12],Potency [13],Potency [14],outcome [15],Potency [16],outcome [17],Potency [18],Potency [19]
CCCC(=O)c1cc(O)c(O)cc1O,inactive,inactive,30.6 µM (active),inactive,inactive,inactive,inactive,44.7 µM (active),inactive,51.4 µM (active),inactive,–,–,–,–,–,–,–,–
O=C1Cc2ccccc2C1,–,–,–,–,–,inactive,inactive,–,–,68.6 µM (active),inactive,inactive,–,–,–,–,–,–,–
CS(=O)(=O)c1ccc([C@@H](CC2CCCC2)C(=O)Nc2cnccn2)cc1Cl,–,–,–,–,–,–,–,–,inactive,61.1 µM (active),inactive,–,–,–,–,–,–,–,–
CCOC(=O)C1=NN(c2ccc(Cl)cc2Cl)C(C)(C(=O)OCC)C1 (stereo unspecified),inactive,inactive,–,inactive,inactive,–,inactive,inactive,inactive,inactive,inactive,inactive,inactive,inactive,inactive,inactive,inactive,–,–
CCCOC(=O)c1ccc(O)cc1,–,–,–,inactive,inactive,inactive,inactive,inactive,inactive,inactive,inactive,–,–,inactive,inactive,–,inactive,–,–
O=C1CCC/C=C\CCCCCCCCCC1,–,inactive,–,inactive,–,inactive,inactive,–,inactive,inactive,inactive,–,–,inactive,inactive,–,inactive,inactive,48.6 µM (active)
Nc1ccc(N)c([N+](=O)[O-])c1,–,–,30.6 µM (active),–,–,–,–,–,inactive,40.9 µM (active),inactive,inactive,–,–,–,–,–,–,–
CC(C)(c1ccc(Oc2ccc(N)cc2)cc1)c1ccc(Oc2ccc(N)cc2)cc1,inactive,–,54.5 µM (active),inactive,inactive,inactive,inactive,–,inactive,–,inactive,–,–,inactive,inactive,inactive,inactive,–,–
O=C1CCCCCCCCCCCCCC1,–,inactive,inactive,inactive,inactive,–,inactive,inactive,inactive,–,inactive,inactive,inactive,inactive,inactive,inactive,inactive,–,inactive
CCCCCCCC/C=C\CCCCCCCC(=O)N(CCO)CCO,–,inactive,inactive,inactive,–,–,–,–,inactive,68.3 µM (active),inactive,–,inactive,inactive,inactive,–,inactive,inactive,43.1 µM (active)
